From the supplement of paper PMC9694430 come the findings set out here.

The assay has as its system LOC_OS07G07230-cb001. Put plainly: thermal shift delta Tm vs DMSO control; higher = stronger stabilization (binding). Conditions: 12.5 µM; protein concentration 2 µM. An outline of the steps:
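The melting temperature shift given here is a triplicate mean, measured against protein that received only DMSO. Melting temperatures came from Boltzmann fits of differential scanning fluorimetry data on E. coli-expressed, purified rice kinase domain constructs. Each 19.5 μl well contained 2 μM kinase, 100 mM potassium phosphate pH 7.5, 150 mM NaCl, 10% glycerol, 5 × SYPRO Orange and compound in DMSO. Plates were scanned from 25°C to 95°C at 0.05°C/s.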
As to `O=C1NC(=O)C(c2ccccc2[N+](=O)[O-])=C1Nc1ccc(O)c(Cl)c1`, the “thermal shift delta Tm” value was 0.07 °C.
`CCOc1cc2ncc(C#N)c(Nc3ccc(OCc4ccccn4)c(Cl)c3)c2cc1NC(=O)/C=C/CN(C)C` [Neratinib (HKI-272)]: the “thermal shift delta Tm” value amounted to 0.81 °C.
In the case of `CCCS(=O)(=O)Nc1ccc(F)c(C(=O)c2c[nH]c3ncc(-c4ccc(Cl)cc4)cc23)c1F` [Vemurafenib (PLX4032, RG7204)] it was 0.34 °C; in that of `Cc1cn(-c2cc(NC(=O)c3ccc(C)c(Nc4nccc(-c5cnccn5)n4)c3)cc(C(F)(F)F)c2)cn1` [Radotinib], 0.23 °C.
In the case of `OC(c1cc(-c2ccc(Cl)cc2)nc2ccccc12)C1CCCCN1` (configuration not stated) [Vacquinol-1] it was -0.36 °C; in that of `Cc1cc(CS(=O)(=O)c2ccccc2)cc(OCc2ccc(CN3CCC[C@@H]3CO)cc2)c1`, 0.08 °C; in that of `Clc1ccc(Nc2nnc(Cc3ccncc3)c3ccccc23)cc1` [Vatalanib (PTK787) 2HCl], 0.41 °C.
In the case of `CN1CCN(c2ccc(Nc3cc(-c4cccc(-n5ccc6cc(C7CC7)cc(F)c6c5=O)c4CO)cn(C)c3=O)nc2)CC1` it was 0.61 °C; in that of `O=C1NC(=O)[C@@H](c2cn3c4c(cccc24)CCC3)[C@@H]1c1c[nH]c2ccccc12` [Tivantinib (ARQ 197)], 0.56 °C; in that of `COc1cc(-c2cc(-c3ccc(N4CCNCC4)cc3)cnc2C)cc(OC)c1OC`, 0.01 °C.
Regarding `Cn1ncc(Cl)c1-c1cc(C(=O)N[C@H](CN)Cc2ccc(F)c(F)c2)oc1Cl`, the “thermal shift delta Tm” value was -0.13 °C.
In the case of `C[C@H](Nc1ncnc2nc[nH]c12)c1cc2cccc(Cl)c2c(=O)n1-c1ccccc1` [Duvelisib (IPI-145, INK1197)] it was 12.2 °C.
